Laboratory results reported in the OligoGym collection.

Each sequence was assayed against AP1S1 (assay: pooled miR-30 sensor sort-seq; sequence = guide strand). Conditions: shRNA.
Further: reference of the scale not given here.

Sequence	sensor-assay potency score (higher = more potent)
TTCAGCACACTCTTCTTGGAGG	-0.8
TATCTCTTATAGACAACTTTGA	-1.08
TTTGAGGTCCCTCCACTCCAGG	-1.48
TCTCTTATAGACAACTTTGAGG	-1.16
TTGCAGTAGGTCAGCCTGCTCG	-0.856

Each sequence was assayed against AP2B1 in the same assay as above. Conditions: shRNA.

Sequence	sensor-assay potency score (higher = more potent)
AAAGAGAGAACTAACATCCTTC	0.773
TAACAATTCTAGAAACTTCATT	-0.559
TTGTTGTTTTGCAACTTGCTGG	-0.34
TTTCATTGTTGAGTTCAGCTTT	0.578
TCATCCTTCAAGCACTTGCGGA	-1.05
TTCATTAGGACTTTTACCGCTG	0.615
TTTCAGTTCTGCCAGAACCTGA	-0.77
TTGTTTTGCAACTTGCTGGAAA	-0.458
TAGTTCCAGATTGTCAGTCTGC	-0.496
TTTCTAGTAACTCATCTGCATT	-1.34
TCGAACAAAGTCAACATCCACC	-0.757
TAGAGAATCCAGAAATCCCTGA	0.164
TTTAGTTCAAATATTTCTCCTT	0.5
TAATCTGAAACTGAAGTTCATT	-0.631
TTCTGTAATTTTGTCTACCCGG	-1.02
TAGAAGATCACCTTGAGAGGGG	0.529
TTCATCGTGAAAACCCTCCAGG	-0.0807
TAGCATATTCTTTCAGTTCTGC	0.583
TATTGTAGTAGTCAGAATCCTT	0.0218
TAAATGACATTCCTTAATCTGA	-0.695
TTGTTTTTCACAGCCACCTGGA	-0.558
TTAGTTCAAATATTTCTCCTTT	0.546
TTCAGATCAAGTAAGTTGCTGT	1.15
AATAGTATAAACATTGTTGTTT	-0.183

These sequences were tested against AP3B1 in the same assay as above. Conditions: shRNA.

Sequence	sensor-assay potency score (higher = more potent)
TTCTTCAGCATATCGAACCAGG	-0.815
TTCTTTATAACAACCACACTTT	0.0495
TTATGAATCAGATCTATTCTGT	0.754
TAGAAGTGAAACATCTTTGGTA	0.763
TACTTCTACATTTCGAACTGAT	0.236
TACATTCGGAACAATAAGCTGC	0.383
TAAACATATACCAACTTCTTGA	-0.605
TAGATCTTCATTCTTCTTCAAA	-0.874
TTTCTTTGAATTGACATAGTTG	-0.577
TTTGAATTGACATAGTTGCTAT	-0.399
TAAACCTTCAAGATCAGCCATC	-0.757
